# Data: PubChem BioAssay AID588443 (Southern Research Specialized Biocontainment Screening …, 2011)
# Entries with a potency or affinity are not part of this list. Results filed as inconclusive are left out. Activity calls are given as the source filed them. How the calls were made is not given here.
# Test: THP-1 cell cytotoxicity, cytotoxicity control, set 5 (AID 588443)
# Details: THP-1 cell viability, cytotoxicity CC50; series mostly up to 100 µM
row,Compound,outcome
1,CCOC(=O)CSc1ncnc2c1cnn2-c1ccc(C)cc1C,inactive
2,COc1ccc(N2CCN(C(=O)c3ccc(CNc4c(N5CCOCC5)c(=O)c4=O)cc3)CC2)cc1,inactive
3,COC(=O)CSc1ncnc2c1cnn2-c1ccc(C)cc1C,inactive
4,CCOC(=O)CSc1ncnc2c1cnn2-c1ccccc1,inactive
